Screens (PubChem)
Sampled rows, rich in hits. Any-hit rate of the full collection: about 8.9%.
DRD3 antagonist – qHTS of D3 Dopamine Receptor Antagonist: qHTS; D3R cells, DiscoveRx beta-arrestin luminescence, antagonist mode; hits give low values; D(3) dopamine receptor (Homo sapiens), P35462; actives 2.5% (n = 360,000); max response, negative = inhibition, %; in the data active = max response below about -50%; inconclusive = no clear call, values can overlap the other calls; note: % is set by controls: 0 for no effect and ±100 for the full control effect
Target sequence (P35462 whole entry, looked up): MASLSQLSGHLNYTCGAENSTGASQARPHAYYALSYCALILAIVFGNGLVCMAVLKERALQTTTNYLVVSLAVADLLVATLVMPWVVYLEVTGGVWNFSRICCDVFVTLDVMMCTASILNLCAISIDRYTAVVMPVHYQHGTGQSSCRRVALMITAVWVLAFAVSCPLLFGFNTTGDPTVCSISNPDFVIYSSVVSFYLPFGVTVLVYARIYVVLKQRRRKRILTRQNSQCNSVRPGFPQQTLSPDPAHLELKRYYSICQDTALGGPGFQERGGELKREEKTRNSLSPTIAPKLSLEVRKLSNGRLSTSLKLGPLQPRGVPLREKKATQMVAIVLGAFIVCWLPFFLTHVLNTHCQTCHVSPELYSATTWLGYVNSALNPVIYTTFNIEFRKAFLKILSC
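Cells plated overnight at 1500 cells/well, then exposed to library compounds with dopamine controls for 90 minutes at 37 degrees C. DiscoveRx reagent added for 30–60 minutes at room temperature; luminescence read, quantitative HTS format.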
KB-3-1 tox – qHTS assay for MDR1-selective chemotherapeutics: Primary screen using the parental adenocarcinoma cell KB-3-1; actives 1.4% (n = 400,000); AID 1347075, 2019; Potency, µM (series often up to 46.1 µM), hits mostly cytotoxic; KB-3-1 viability, CellTiter-Glo ATP luminescence, 72 h; note: potency is the fitted concentration of half-maximal effect; % is set by controls: 0 for no effect and ±100 for the full control effect; nearly all actives have a fitted effect of over 60% in size
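Cytotoxicity measured as CellTiter-Glo luminescence after 72 h at 37 C. Compound titrations were pinned onto drug-naive KB-3-1 parental adenocarcinoma cells grown in DMEM with 10% FBS, and normalized data fitted to concentration-response curves.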
KB-V1 MDR tox – qHTS assay for MDR1-selective chemotherapeutics: Primary screen using the drug-selected MDR subline cells KB-V1. KB-V1 MDR cells viability, CellTiter-Glo, 72 h. Potency, µM (series often up to 46.1 µM), usual class: cytotoxic. actives 3.4% (n = 400,000); note: potency is the fitted concentration of half-maximal effect; % is set by controls: 0 for no effect and ±100 for the full control effect; nearly all actives have a fitted effect of over 60% in size
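KB-V1, DMEM (no phenol red) + 10% FBS; cpd pin-transferred, titration series; 72 h, 37 degrees C; CellTiter-Glo, luminescence. Data normalized, curve-fit.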
MCF10A rerep – A quantitative high throughput screen for small molecules that induce DNA re-replication in MCF 10a normal breast cells; MCF 10A DNA re-replication, Hoechst nuclear intensity, 48 h; Potency, µM (titrated, usually from 46.1 µM), for inactives: at the highest dose activity, positive = re-replication, most hits filed as activators; actives 2.9% (n = 350,000); note: potency is the fitted concentration of half-maximal effect; % of control where 0% means no effect; nearly all actives have a fitted effect of over 50% in size
D3 ag – qHTS of D3 Dopamine Receptor Agonist: qHTS; D(3) dopamine receptor (Homo sapiens), P35462; D3R DiscoveRx beta-arrestin cells, luminescence, 90 min; max activation, %; actives 0.58% (n = 410,000); in the data active = max activation above about 30%; note: 0% is about no effect
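Agonist mode: compounds and dopamine controls were applied to plated cells for 90 min at 37 degrees C after an overnight attachment at 1500 cells/well. Luminescent read-out followed 30 - 60 minutes at room temperature with DiscoveRx detection reagent.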
SW480 rerep – A quantitative high throughput screen for small molecules that induce DNA re-replication in SW480 colon adenocarcinoma cells | SW480 DNA re-replication, Hoechst DNA content imaging, 48 h | AID 624297, 2012 | actives 1.8% (n = 340,000) | Potency, µM (doses to about 46.1 µM), inactives show top-dose re-replication activation, most hits filed as activators; note: potency is the fitted concentration of half-maximal effect; % of control where 0% means no effect; nearly all actives have a fitted effect of over 55% in size
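Treated cells incubate 48 hr (37 C, 5% CO2), are stained 40 min with Hoechst, and nuclear fluorescence is enumerated; a rise in nuclei with high DNA signal marks re-replication.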
An asterisk follows results filed as active; i = inactive; ? = inconclusive; nt = not tested or not shown; [ ] = another dose, or the depositor's remark. Unless noted, calls come from the whole dose curve; as a rule, active = well fitted curve in the direction sought with a large enough effect; inconclusive = small, poorly fitted or top-dose-only effect, or another doubt; inactive = no such curve, though single readings can be large; an effect the other way counts as inactive or inconclusive.

SMILES	DRD3 antagonist	KB-3-1 tox	KB-V1 MDR tox	MCF10A rerep	D3 ag	SW480 rerep
CCOC(=O)C1(c2ccccc2)CCN(CCC(C#N)(c2ccccc2)c2ccccc2)CC1	-72.2*	i	?	?	-77.1	2.82µM*
C[C@@H]1O[C@@H](O[C@H]2C[C@@H](O)[C@]3(CO)[C@@H]4C(CC[C@]3(O)C2)[C@@]2(O)CC[C@H](C3COC(=O)C3)[C@@]2(C)C[C@H]4O)[C@H](O)[C@H](O)[C@H]1O (some centres not stated)	-1.5	1.16µM*	1.84µM*	-43.6%	7.3	?
CC1(C)OC(c2ccccc2)=C/C(=C/C=C2C(=O)NC(=O)NC2=O)O1	-5.0	?	i	18.4µM*	2.6	18.4µM*
CN1C[C@H](C(=O)NC2(C)OC3(O)[C@@H]4CCCN4C(=O)[C@H](Cc4ccccc4)N3C2=O)CC2c3cccc4[nH]cc(c34)C[C@H]21 (some centres not stated)	-56.8*	i	i	-19.9%	-56.9	?
CCCCCCCn1c(=O)c(C(=O)Nc2cnccn2)c(O)c2ccccc21	22.8	3.26µM*	2.59µM*	3.66µM*	5.4	?
COCCCn1c(N)c(C(=O)OCCOC)c2nc3ccccc3nc21	-0.3	i	i	-6.6%	3.4	?
COC(=O)CSc1cc([N+](=O)[O-])cc2c1c(C1OCCO1)nn2-c1ccccc1	8.6	i	i	?	-3.4	-1.5%
COc1ccc(Cl)cc1C(=O)C1CCCN(Cc2cnc(C)s2)C1 (configuration not stated)	-55.8*	i	?	18.0%	-7.9	?
CCOC(=O)c1ccc(NC(=O)c2sc3nc4c(cc3c2N)N2CCC4CC2)cc1	nt	i	i	nt	6.1	nt
CCC1(C)CC(=O)NC(=O)C1	nt	nt	nt	2.0%[20.6 µM]	2.7	-5.2%[20.6 µM]
CC(=O)N(C1=NCCCS1)c1ccccc1Cl	-10.9	i	i	0.581µM*	0.7	-14.0%
CC(C)CCNC(=O)CN1C(=O)CN=C(c2ccccc2)c2ccccc21	-12.9	i	i	-1.8%	0.0	0.1%
Cc1ccc(-c2nc(N(C)C3CCN(C)CC3)c3ccccc3n2)cc1	-26.7	i	20.6µM*	6.0%	-17.2	12.7%
O=Cc1cn(Cc2c(F)cccc2Cl)nc1-c1ccccc1	-17.3	i	i	15.7%	-3.0	-10.9%
COc1ccc2c(c1OC)CN1CCc3cc4c(cc3[C@H]1C2)OCO4	-113.0*	i	i	-27.7%	-65.0	-10.5%
CCCSP(=O)(OCC)SCCC	nt	nt	nt	nt	8.2	nt
Cc1ccc(CN2CCCN(Cc3ccc(Cl)cc3)S2(=O)=O)cc1	-18.2	i	i	14.4%	77.1*	-1.9%
C[C@@H](Cc1ccc(O)cc1)NC[C@@H](O)c1cc(O)cc(O)c1	nt	nt	nt	-1.1%	nt	-9.1%
Cc1ccc2c(c1)C1CN(C)CCC1N2C(=O)c1cn(-c2ccccc2)nc1-c1ccccc1 (configuration not stated)	-9.0	i	i	20.6µM*	-15.7	?
CC(O)C1C=CC=CC(=O)OC2CC3OC4C5OC5(C)C(O)CC4(COC(=O)C(O)C(C)CCO1)C2(C)C31CO1 (configuration not stated)	-18.8	0.206µM*	?	?	6.3	1.84µM*
O=C1CN=C(c2ccccc2)c2cc(Cl)ccc2N1Cc1ccc(Cl)cc1	nt	?	14.6µM*	nt	6.3	nt
CC(=O)O[C@H]1C(=O)[C@@]2(C)C([C@H](OC(=O)c3ccccc3)[C@]3(O)C[C@H](O)C(C)=C1C3(C)C)[C@]1(OC(C)=O)CO[C@@H]1C[C@H]2O (some centres not stated)	22.4	?	?	24.9%	-10.8	?
C[C@]12CC[C@H](OS(=O)(=O)O)CC1=CCC1C2CC[C@]2(C)C(=O)CC[C@@H]12 (some centres not stated)	nt	nt	nt	-3.1%	nt	-0.7%
